Measured values from the supplement of paper PMC10127200.
Where a name gives a salt, the structure may show the parent alone.

How the values were obtained:
Experiment in all cases: Euclidean distance of Cell Painting phenotypic profile (signed KS, 77 features) to DMSO centroid (dimensionless distance); 5 or 10 uM (library dependent); higher = stronger phenotypic change vs DMSO (phenoactivity)
Settings in all cases: 48 h
[1] = system: 786-O
Procedure, shortened: (§1)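 Library compounds were applied at 10 or 5 uM, depending on the library, with 0.1% DMSO final, for 48 h to five cancer lines and a healthy fibroblast line. After staining, cells were imaged confocally at 20X across 9 fields per well, and Harmony extracted 77 features, each scored as a signed Kolmogorov-Smirnov statistic against vehicle wells on the same plate. Phenoactivity is the Euclidean distance between each profile and the median vehicle profile, with profiles first plate-position corrected, correlation-weighted and averaged over replicates at the top dose.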

[2] = system: A549
Procedure, shortened: as §1

[3] = system: DU145
Procedure, shortened: as §1

[4] = system: FB
Procedure, shortened: as §1

[5] = system: HEPG2
Procedure, shortened: as §1

[6] = system: OVCAR4
Procedure, shortened: as §1

Row | SMILES | Euclidean distance [1] | Euclidean distance [2] | Euclidean distance [3] | Euclidean distance [4] | Euclidean distance [5] | Euclidean distance [6]
1 | O=C1CCCC(=O)C1C(=O)c1ccc(C(F)(F)F)cc1[N+](=O)[O-] [Nitisinone] | 1.12 | 0.58 | 1.2 | 1 | 0.455 | 1.09
2 | CC(C)(C)CC(C)(C)c1ccc(OCCOCC[N+](C)(C)Cc2ccccc2)cc1 [Benzethonium Chloride] | 3.02 | 2.7 | 2.15 | 1.82 | 2.43 | 2.37
3 | Nc1ncnc2c1ncn2C1OC(COP(=O)(O)O)C(O)C1O (configuration not stated) [Adenosine 5'-monophosphate monohydrate] | 0.685 | 0.894 | 0.9 | 0.831 | 0.601 | 1.27
4 | COc1cc(OC)c(C(=O)CCCN2CCCC2)c(OC)c1 [Buflomedil HCl] | 1.46 | 1.05 | 0.962 | 1.04 | 0.715 | 1.18
5 | Cc1cnc(Nc2ccc(N3CCN(C)CC3)cc2)nc1Nc1cccc(S(=O)(=O)NC(C)(C)C)c1 | 3.77 | 4.93 | 3.18 | 3.58 | 2.58 | 3.26
6 | CN1CCN(S(=O)(=O)c2ccc(-c3cnc(N)c(C(=O)Nc4cccnc4)n3)cc2)CC1 | 3.21 | 3.47 | 1.43 | 1.66 | 1.34 | 3.18
7 | CCCCOc1cc(C(=O)NCCN(CC)CC)c2ccccc2n1 [Cinchocaine] | 0.885 | 1.28 | 0.93 | 1.03 | 1.47 | 1.21
8 | O=C(O)C1=CO[C@@H](O[C@@H]2O[C@H](CO)[C@@H](O)[C@H](O)[C@H]2O)[C@@H]2C(CO)=CC[C@H]12 [Geniposidic acid] | 0.817 | 0.758 | 0.684 | 0.819 | 0.985 | 0.756
9 | NC[C@@H]1O[C@H](O[C@H]2[C@@H](O)[C@H](O[C@@H]3[C@@H](O)[C@H](N)C[C@H](N)[C@H]3O[C@H]3O[C@H](CO)[C@@H](O)[C@H](O)[C@H]3N)O[C@@H]2CO)[C@H](N)[C@@H](O)[C@@H]1O [Paromomycin Sulfate] | 1.05 | 1.06 | 0.88 | 1.2 | 0.817 | 1
10 | C[C@H](NC(=O)Cc1cc(F)cc(F)c1)C(=O)N[C@@H]1C(=O)N(C)c2ccccc2-c2ccccc21 | 0.725 | 1.36 | 1.17 | 1.09 | 0.895 | 0.686
11 | CONC(=O)Nc1ccc(-c2sc3c(c2CN(C)C)c(=O)n(-c2ccc(OC)nn2)c(=O)n3Cc2c(F)cccc2F)cc1 [Relugolix] | 1.06 | 0.927 | 1.37 | 1.4 | 0.841 | 1.3
12 | Cc1oc(=O)oc1CN1CCN(c2cc3c(cc2F)c(=O)c(C(=O)O)c2n3C(C)S2)CC1 (configuration not stated) [Prulifloxacin (NM441. AF 3013)] | 1.38 | 0.71 | 0.968 | 0.785 | 1.9 | 0.841
13 | Cc1cc([C@@H](C)Nc2ccccc2C(=O)O)c2nc(N3CCOCC3)cc(=O)n2c1 | 1 | 1.82 | 1.52 | 1.71 | 1.59 | 3.2
14 | CC(=O)Oc1cccc2c1C(=O)c1c(OC(C)=O)cc(C(=O)O)cc1C2=O [Diacerein] | 0.962 | 0.94 | 1.19 | 1.22 | 0.429 | 1.51
15 | Cc1cc(F)c(Nc2ncnc3cc(OCc4ccccc4)ccc23)cc1O | 1.83 | 0.984 | 0.521 | 1.8 | 0.631 | 0.745
16 | O=c1[nH]c(=O)n([C@H]2C[C@H](O)[C@@H](CO)O2)cc1/C=C/Br [Brivudine] | 1.21 | 0.849 | 0.765 | 1.07 | 0.725 | 0.962
17 | O=C(CCCCCCNC(=O)c1cnc(N(c2ccccc2)c2ccccc2)nc1)NO [Ricolinostat (ACY-1215)] | 1.87 | 1.63 | 1.29 | 3.31 | 2.26 | 2.18
18 | O=C(O)CCCCCCCC(=O)O [Azelaic acid] | 0.8 | 1.26 | 0.798 | 0.728 | 0.834 | 0.801
19 | C[C@H]1c2cccc(O)c2C(=O)C2=C(O)[C@]3(O)C(=O)C(C(N)=O)=C(O)[C@@H](N(C)C)[C@@H]3[C@@H](O)[C@@H]21 [Doxycycline] | 1.5 | 1.3 | 0.845 | 0.954 | 0.564 | 1.67

Row | SMILES | Euclidean distance [1] | Euclidean distance [2] | Euclidean distance [3] | Euclidean distance [4] | Euclidean distance [5] | Euclidean distance [6]
20 | Cc1cc(-c2ncc(CC(=O)Nc3ccc(-c4cnccn4)cn3)cc2C)ccn1 | 1.05 | 1.24 | 0.884 | 0.878 | 0.741 | 0.931
21 | O=C(Nc1c(Cl)cncc1Cl)c1ccc(OC(F)F)c(OCC2CC2)c1 [Roflumilast] | 1.07 | 1.27 | 0.92 | 0.952 | 0.815 | 1.12
22 | CCO[C@@H]1OC(=O)C[C@@H]1NC(=O)[C@@H]1CCCN1C(=O)[C@@H](NC(=O)c1ccc(N)c(Cl)c1)C(C)(C)C | 0.836 | 1.87 | 2.17 | 1.85 | 1.04 | 1.35
23 | Cc1[nH]c(/C=C2\C(=O)Nc3ccc(S(=O)(=O)Cc4c(Cl)cccc4Cl)cc32)c(C)c1C(=O)N1CCC[C@@H]1CN1CCCC1 | 3.99 | 4.22 | 1.16 | 2 | 1.59 | 4.7
24 | Clc1cccc(Cl)c1NC1=NCCN1 [Clonidine HCl] | 1.05 | 1.46 | 1.32 | 1.16 | 0.83 | 1.24
25 | O=S(=O)(O)CCSSCCS(=O)(=O)O [Dimesna] | 0.983 | 1.01 | 1.18 | 1.16 | 0.803 | 1.13
26 | CC1=C(/C=C/C(C)=C/C=C/C(C)=C/C(=O)Nc2ccc(O)cc2)C(C)(C)CCC1 [Fenretinide] | 2.9 | 2.87 | 1.92 | 2.58 | 1.91 | 2.4
27 | CS(=O)(=O)c1ccc(-c2cnc(N)c(C(=O)Nc3ccccc3)n2)cc1 | 0.811 | 2.05 | 1.29 | 1.27 | 1.07 | 1.23
28 | C=C1CC[C@H]2C(=C)CC[C@H]3C(=C)C(=O)O[C@@H]3[C@@H]12 [Dehydrocostus Lactone] | 6.1 | 3.77 | 7.43 | 3.32 | 3.68 | 2.97
29 | CCOC(=O)c1c(N)sc2c1CCN(Cc1ccccc1)C2 [Tinoridine hydrochloride] | 1.51 | 0.9 | 1.2 | 1.13 | 0.814 | 1.31
30 | O=C(O)c1cc(=O)c2c(OCC(O)COc3cccc4oc(C(=O)O)cc(=O)c34)cccc2o1 [Disodium Cromoglycate] | 0.952 | 0.486 | 1.78 | 1.02 | 0.769 | 1.05
31 | CCCCCOc1ccc(-c2ccc(-c3ccc(C(=O)N[C@H]4C[C@@H](O)[C@@H](O)NC(=O)[C@@H]5[C@@H](O)[C@@H](C)CN5C(=O)[C@H]([C@@H](C)O)NC(=O)[C@H]([C@H](O)[C@@H](O)c5ccc(O)cc5)NC(=O)[C@@H]5C[C@@H](O)CN5C(=O)[C@H]([C@@H](C)O)NC4=O)cc3)cc2)cc1 | 0.818 | 0.702 | 1.21 | 0.749 | 1.21 | 1.01
32 | COC(=O)/C=C/C(=O)OCCN1C(=O)CCC1=O [Diroximel Fumarete] | 0.82 | 0.396 | 1.17 | 1.24 | 0.611 | 0.814
33 | COc1ccnc(C[S+]([O-])c2nc3cc(-n4cccc4)ccc3[nH]2)c1C (configuration not stated) [Ilaprazole] | 1.22 | 1.57 | 1.17 | 1.23 | 0.928 | 1.27
34 | COc1ccc(C2CNC(=O)C2)cc1OC1CCCC1 (configuration not stated) [Rolipram] | 1.65 | 1.51 | 0.853 | 0.861 | 1.13 | 1.44
35 | COc1cc(Nc2ncc3c(n2)-c2ccc(Cl)cc2C(c2c(F)cccc2OC)=NC3)ccc1C(=O)O [Alisertib (MLN8237)] | 2.85 | 3.22 | 2.99 | 3.08 | 2.23 | 2.8
36 | O=C1Cc2cc(CCN3CCN(c4nsc5ccccc45)CC3)c(Cl)cc2N1 [Ziprasidone HCl] | 1.99 | 1.47 | 1.15 | 1.3 | 0.985 | 1.64
37 | Cn1cnc(N)c2ncnc1-2 [3-Methyladenine] | 1.21 | 1.11 | 1.58 | 1.28 | 1.37 | 0.677
